According to PubChem BioAssay (NCI):
Several values for one entry are separate records, joined by “and”; a condition that tells them apart may be missing. Equal values may be shown once. About 83,000 compounds went through this panel and 20% of them were active in at least one assay; those are over-represented in the sample as a whole.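 How to read the values: 0–100, growth inhibition (40 = 60% inhibited); 0, no net growth; -100 to 0, cell death (-40 = 40% of starting cells died; -100 = all dead).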 A number with no mark means an inactive call. Activity calls are given as the source filed them. Rule for the calls: active = growth percent below 10; inactive = the rest.

Each molecule was assayed on HL-60(TB) leukemia (assay: NCI-60 one-dose screen, 48 h (100 = growth as untreated, 0 = no growth, -100 = all killed)). Settings: 10 µM unless noted.
`COc1ccc2c(c1)sc1nc(-c3ccc(Br)cc3)cn12` showed a growth of 80.7%.
For `Cc1[nH]c2ncnc(Oc3ccc(NC(=O)Nc4ccc(Cl)c(C(F)(F)F)c4)cc3)c2c1C`, the growth was 65.6%.
For `CC(C)C1C2=C(NCCN1C(=O)Cc1ccccc1)C(C)(C)N(Cc1ccccc1)C2=O` (stereo not given), the growth was 100%.
For `O=C(Cc1ccccc1)Nc1nc(O)c(/C=C2\C(=O)C=Cc3ccccc32)s1`, the growth was 103%.
In the case of `CCOC(=O)c1csc(N)n1`, the growth was 95.1% and 98.1%.
Work on `Cn1c(-c2ccc(Br)cc2)c(O)c(=O)c2c(F)cccc21` yielded a growth of 122%.
`O=[N+]([O-])c1cc(S(=O)(=O)c2ccc(F)c([N+](=O)[O-])c2)ccc1F` gave a growth of 59.9%.
In the case of `CC(=O)OCC(=O)[C@@]1(O)CC[C@H]2[C@@H]3CCC4=CC(=O)CC[C@]4(C)[C@@]3(F)[C@@H](O)C[C@@]21C`, the growth was 98.2%.
With `Cn1ccnc1C(=O)/C=C/c1ccc(CC(=O)Nc2ccc(C(F)(F)F)cc2)cc1` the growth was -2.06% (active).
`COc1ccc(-c2nnc(SCC(=O)c3ccc(Cl)cc3)o2)cc1` showed a growth of 108%.
With `COc1cccc(C2=NN(C(C)=O)C(c3cc(OC)c(OC)c(OC)c3)C2)c1` (stereo not given) the growth was -17.8% (active).
`C1CN(SSN2CCOCC2)CCO1` gave a growth of 35.6% [100 µM].
For `C=C1C(=O)O[C@H]2[C@H]1CC/C(Cn1cc(CNC(=O)c3cc4ccccc4[nH]3)nn1)=C\CC[C@@]1(C)O[C@@H]21`, the growth was -20.8% (active).
In the case of `C[C@H](c1nc2ccc(N)cc2[nH]1)[C@H]1CC[C@H]2[C@@H]3CCC4=CC(=O)CC[C@]4(C)[C@H]3CC[C@]12C`, the growth was -50.2% (active).
With `Cc1[nH]nc2c(=S)[nH]c(=O)[nH]c12` the growth was 89.2%.
For `CC(O)(CC(=O)CC(=O)c1ccccc1)c1ccccc1` (stereo not given), the growth was 101% and 90.1%.
With `CC1=C(C(=O)OCC2CCN(C(=O)OC(C)(C)C)CC2)[C@@H](c2cccc(C#N)c2)C2=C(CC(C)(C)CC2=O)N1` the growth was 16.8%.
Molecule `Oc1ccc(O)c(-[n+]2ccccc2)c1` has a growth of 101%.
In the case of `O=C(Nc1ccc(Br)cc1)Nc1ccccc1Cl`, the growth was 70.7%.
With `C/C=C(\C)C(C(=O)NC1CCCCC1)N(C(=O)C1CCc2cc(F)ccc2O1)c1ccc(Cl)cc1` (stereo not given) the growth was 97.8%.
`O=c1c2cc(F)ccc2sc2c(N3CCCCC3)nc3ccccc3c12` showed a growth of 102%.
`COc1ccc(/C=C/C(=O)C(=O)/C=C/c2ccc(OC)c(OC)c2)cc1OC` was tested, and the growth was 35.4%.
In the case of `O=C1/C=C/[C@@H](O)[C@@H]2C[C@@H](O)C[C@H]2/C=C/CCCCO1`, the growth was -22.8% (active).
Molecule `Cc1ccn2cc(Cc3cc(=O)oc4c3ccc3ccccc34)c(=O)nc2c1` has a growth of 86.1%.
With `CN1C(=O)N(C)C2C1NN=c1s/c(=C\c3c[nH]c4ccccc34)c(=O)n12` (stereo not given) the growth was -34.1% (active).
`O=C(CC(=O)c1ccccc1F)Nc1ccc([N+](=O)[O-])cc1` showed a growth of 98.2%.
`CC[C@]12C=CCN3CC[C@@]4(c5cc(NC(=O)CCC(=O)O[C@H]6CC[C@H]7[C@@H]8CCC9=CC(=O)CC[C@@H]9[C@H]8CC[C@]67C)c(OC)cc5N(C)[C@H]4[C@@](O)(C(=O)OC)[C@@H]1OC(C)=O)[C@@H]32` was tested, and the growth was 62.5%.
In the case of `C[C@]12C[C@H]1CC[C@]1(C)[C@@H]2CC[C@@]23C[C@H](CC[C@H]21)[C@@](O)(CO)C3`, the growth was 103%.
`Cc1ccc(/C=N/NC(N)=S)s1` showed a growth of 101%.
In the case of `O=C(c1ccc(Cl)cc1)C(NCCO)c1ccc(Cl)cc1` (stereo not given), the growth was 86.9% and 116%.
With `C=C1C(=O)O[C@H]2[C@H]1CC/C(COC(=O)NCc1ccc(Cn3c(=O)sn(CCI)c3=O)cc1)=C\CC[C@@]1(C)O[C@@H]21` the growth was 0.649% (active).
`CCOC(=O)c1cc2c(n1Cc1ccccc1)-c1oncc1CCC2` showed a growth of 33.9%.
For `O=C(/C=C/c1ccc(Cl)cc1)c1ccc(O)c(CN2CCN(c3cc4c(cc3F)c(=O)c(C(=O)O)cn4C3CC3)CC2)c1`, the growth was 51.5%.
Work on `Cc1ccccc1CNc1ccc(N2CCOCC2)cc1` yielded a growth of 102%.
In the case of `COc1ccc(C(=O)/C=C/c2c[n+](=O)c3ccc(F)cc3n2[O-])cc1`, the growth was 83.3%.
With `CC1=C(CCC(C)N(C)Cc2ccc(OCCCN3CCCC3)cc2)C(C)(C)CCC1` (stereo not given) the growth was 24.6%.
`Cc1ccc2c(c1)-c1cc(C)nn1-c1ccc(C#N)cc1O2` gave a growth of 69.2%.
In the case of `Cc1ccc(C2=Nc3c(ccc4c(C)c(C)c(=O)oc34)OC2)cc1`, the growth was 98.3%.
`COc1cc(OC)cc(-c2n[nH]nc2-c2ccc3c(c2)OCO3)c1` was tested, and the growth was 8.65% (active).
For `CC[C@]12CN3CCc4c([nH]c5ccccc45)[C@@](C(=O)OC)(c4cc5c(cc4OC)N(C)[C@H]4[C@@](O)(C(=O)OC)[C@H](OC(C)=O)[C@]6(CC)C=CCN7CC[C@]54[C@@H]76)CC(C3)[C@H]1O2` (stereo not given in full), the growth was -1.28% (active).
